Assay results reported in PubChem BioAssay AID1159580 (chemical genetic matrix, 2015).
Among all 5,500 compounds or so, about 2,000 (36%) were called active. Inconclusive results (about 18%) are left out. Rule as the data show it: active = normalized growth mostly below about 0.91 (no sharp cut-off); inconclusive = no clear call, values can overlap the other calls; inactive = mostly above about 0.92. Some of the results follow.

Experiment: chemical genetic growth profiling, strain panel (AID 1159580);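 also: tested at 20 µM; growth read once vehicle control cultures reached saturation at 30 °C; 1 = growth at the plate median or of vehicle wells; lower values mean less growth of the strain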
Conditions: S. cerevisiae deletion strains, growth OD

Measured: normalized growth

CCc1ccn2cc(Nc3ccccc3Cl)nc2c1
inactive: locus YAR019C, strain CDC15, active compounds read low 0.983 | locus YBL105C, strain PKC1, active compounds read low 0.976 | locus YBR135W, strain CKS1, active compounds read low 0.98 | locus YBR136W, strain MEC1, active compounds read low 0.968 | locus YBR160W, strain CDC28, active compounds read low 0.971 | locus YDL017W, strain CDC7, active compounds read low 0.974 | locus YDL028C, strain MPS1, active compounds read low 0.98 | locus YDL101C, strain DUN1, active compounds read low 0.982 | locus YDL108W, strain KIN28, active compounds read low 0.976 | locus YDL132W, strain cdc53, active compounds read low 0.985 | locus YDL214C, strain PRR2, active compounds read low 0.945 | locus YDR052C, strain DBF4, active compounds read low 0.993 | locus YDR054C, strain cdc34, active compounds read low 0.959 | locus YDR226W, strain ADK1, active compounds read low 0.985 | locus YDR477W, strain SNF1, active compounds read low 0.947 | locus YER123W, strain YCK3, active compounds read low 0.898 | locus YER133W, strain GLC7, active compounds read low 0.947 | locus YFL009W, strain cdc4, active compounds read low 0.983 | locus YFL029C, strain CAK1, active compounds read low 0.98 | locus YFR003C, strain YPI1, active compounds read low 0.973 | locus YFR019W, strain FAB1, active compounds read low 0.948 | locus YFR028C, strain CDC14, active compounds read low 0.978 | locus YGR040W, strain KSS1, active compounds read low 0.91 | locus YGR052W, strain FMP48, active compounds read low 1.01 | locus YGR092W, strain DBF2, active compounds read low 0.898 | locus YHR030C, strain SLT2, active compounds read low 0.965 | locus YHR079C, strain IRE1, active compounds read low 0.96 | locus YHR082C, strain KSP1, active compounds read low 0.998 | locus YHR205W, strain SCH9, active compounds read low 0.959 | locus YIL147C, strain SLN1, active compounds read low 0.973 | locus YJL095W, strain BCK1, active compounds read low 0.96 | locus YJL128C, strain PBS2, active compounds read low 0.967 | locus YJL157C, strain FAR1, active compounds read low 0.906 | locus YJR016C, strain ILV3, active compounds read low 0.987 | locus YJR066W, strain TOR1 (second series), active compounds read low 0.895 | locus YJR066W, strain TOR1, active compounds read low 0.973 | locus YKL048C, strain ELM1, active compounds read low 0.984 | locus YKL067W, strain YNK1, active compounds read low 0.962 | locus YKL101W, strain HSL1, active compounds read low 0.949 | locus YKL193C, strain SDS22, active compounds read low 0.979 | locus YKL203C, strain TOR2, active compounds read low 0.973 | locus YLR113W, strain HOG1, active compounds read low 0.916 | locus YLR133W, strain CKI1, active compounds read low 0.928 | locus YLR403W, strain SFP1, active compounds read low 0.886 | locus YML070W, strain DAK1, active compounds read low 0.917 | locus YMR001C, strain CDC5, active compounds read low 0.978 | locus YMR205C, strain PFK2 (second series), active compounds read low 0.966 | locus YMR277W, strain FCP1, active compounds read low 0.981 | locus YNL006W, strain LST8, active compounds read low 0.997 | locus YNL020C, strain ARK1, active compounds read low 0.94 | locus YNL161W, strain CBK1, active compounds read low 0.98 | locus YNL183C, strain NPR1, active compounds read low 0.973 | locus YNL207W, strain RIO2, active compounds read low 0.972 | locus YNL222W, strain SSU72, active compounds read low 0.973 | locus YNL307C, strain MCK1 (second series), active compounds read low 0.917 | locus YOL078W, strain AVO1, active compounds read low 0.981 | locus YOL136C, strain PFK27, active compounds read low 0.926 | locus YOR061W, strain CKA2, active compounds read low 0.963 | locus YOR119C, strain RIO1, active compounds read low 0.985 | locus YOR231W, strain MKK1, active compounds read low 0.905 | locus YOR329C, strain SCD5, active compounds read low 0.972 | locus YPL031C, strain PHO85, active compounds read low 0.911 | locus YPL153C, strain RAD53, active compounds read low 0.912 | locus YPL204W, strain HRR25, active compounds read low 0.921 | locus YPL209C, strain IPL1, active compounds read low 0.976 | locus YPL256C, strain CLN2, active compounds read low 0.917 | locus YPR025C, strain CCL1, active compounds read low 0.983 | locus YPR106W, strain ISR1, active compounds read low 0.971 | locus YPR111W, strain DBF20, active compounds read low 0.97 | strain NNK1, active compounds read low 0.981 | strain TSCII, active compounds read low 0.983
